The test in a line: HEK293 cell viability loss – plate reader, cherry-pick, cytotoxicity control, dose response (AID 651899).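 Note: cells exposed to compound for 48 hours.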 The settings on record: series mostly up to 26 µM.

Measured potencies and affinities stand elsewhere. The source made the active and inactive calls. The rule behind the calls is not given here.

Turning to `O=C(Nc1cccnc1)C1CCN(S(=O)(=O)c2ccc(Cl)cc2)CC1`, the result was inactive.
With `CCC(=O)N1CC[C@@H]2[C@H]1c1cc(-c3cccc(F)c3)ccc1N(C)[C@@H]2CO` the entry was “inactive”; with `O=C(CSc1n[nH]c(-c2cccnc2)n1)Nc1ccnc2ccccc12`, “inactive”.
For the compound `COc1ccc(NC(=O)c2cnc(C)cn2)cc1-n1cnnn1`, the result was inactive.
`Cc1cc(C(=O)NC2CC(C)(C)Cc3c2cnn3-c2cccc(F)c2)nn1C` (stereo unspecified): the call was inactive.
As to `CCN(CC)S(=O)(=O)c1ccc(NC(=O)c2ccc(Cl)nc2)cc1`, the call was inactive.
As to `O=C(Nc1ccccc1)N1CCN(Cc2ccc3c(c2)OCO3)CC1`, the compound was called inactive.
As for `Cc1nc2sc(C(c3ccc(Cl)cc3)N3CCN(c4ccccc4F)CC3)c(O)n2n1` (stereo unspecified), the compound was called inactive.
For the compound `Cc1c(C(N)=O)sc(N)c1C(=O)OC(C)C`, the call was inactive.
Turning to `Cc1nc2nc(SCC(=O)NCc3ccco3)nn2c(C)c1Cc1c(F)cccc1Cl`, the outcome was inactive.
`Cc1c(OC(C)C(=O)NCC2CCC(C(=O)O)CC2)ccc2c1oc(=O)c1ccccc12` (stereo unspecified): the result was inactive.
In the case of `N#Cc1ccc(-c2ccc3c(c2)[C@@H]2[C@@H](CCN2C(=O)c2ccc(F)cc2)[C@@H](CO)N3)cc1` it was “inactive”; in that of `O=C(c1cccc(F)c1)N1CC[C@@H]2[C@H](CO)Nc3ccc(-c4cccc(F)c4)cc3[C@@H]21`, “inactive”; in that of `O=C(c1ccncc1)N1CC[C@H]2[C@H](CO)Nc3ccc(Br)cc3[C@H]21`, “inactive”.
For the compound `CC(=O)Nc1ccc2nc(-c3cccnc3)[nH]c2c1`, the result was inactive.
On to `COC(=O)C[C@@H]1CC[C@@H]2[C@H](COC[C@@H](O)CN2C(=O)Nc2cccc(F)c2)O1`, for which the compound was classed as inactive.

The record behind these values is PubChem BioAssay AID651899 (Broad Institute, 2012).
